We go through 27 molecules from PubChem BioAssay AID1825 (The Scripps Research Institute Molecular Screening Center, 2009).

About 2,300 (0.79%) of roughly 290,000 compounds were called active. This is one part of a sample in which actives are shown more often than they occur. Values without a mark were called inactive. No stated cut-off is given here; in the data, active means inhibition above about 22%; inactive means the rest.

A word on the inhibition: it is the change of the read-out against control, counted positive when it falls.

This assay is described as follows: cytotoxicity in IEC-6 intestinal epithelial cells, primary screen, cytotoxicity control for KLF5 inhibitor project, cell-based, luminescence (AID 1825).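 Further: 0% = plate median of test compound wells and 100% = cytotoxic reference compound wells.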 The conditions noted are these: IEC-6 cytotoxicity, luminescence viability; at 5 µM; stronger effect = higher value.
`Cc1nc(Nc2ccccc2F)c2nnn(Cc3ccccc3Cl)c2n1`: the inhibition was -5.6%.

Regarding `O=C(COC(=O)c1cccs1)Nc1ccccc1Cl`, the inhibition is -3.8%.

`COc1ccc(/C=N/N(C)C2=NS(=O)(=O)c3ccccc32)cc1OC`: the inhibition is -2.2%.

For the molecule `O=c1[nH]cnc(O)c1C(c1ccc(F)cc1)c1c(O)nc[nH]c1=O`, the inhibition was -4.2%.

On to `COc1cccc(/C=N/Nc2ccc(Cl)nn2)c1`, for which the inhibition was -3.1%.

Consider `COc1ccc(Nc2cc(=O)oc3ccccc23)cc1`, for which the inhibition is 46.4% (active).

Take `Cc1ccccc1-c1nc(C#N)c(NCc2ccco2)o1`: the inhibition is -5.6%.

`O=C(CSc1nnc(CNC(=O)c2ccc(F)cc2)o1)Nc1ccc2c(c1)OCO2`: the inhibition is 8.3%.

On to `O=C(CN1C(=O)C2C3C=CC(C3)C2C1=O)NCC1COc2ccccc2O1` (configuration not stated), for which the inhibition was -0.7%.

Regarding `c1ccc(-n2nnnc2-c2cccnc2)cc1`, the inhibition was 4.3%.

Turning to `COc1ccc(/C=C(\C#N)c2c[nH]c3ccccc23)cc1`, the inhibition was 86.1% (active).

Turning to `S=C(c1ccc(-c2ccccc2)o1)N1CCCCC1`, the inhibition is 1.6%.

In the case of `O=C(N=C1SC2CS(=O)(=O)CC2N1c1cc(Cl)ccc1Cl)C1CC1` (configuration not stated), the inhibition is -6.4%.

Regarding `CCC(=O)Nc1ccc(C(=O)NNC(=O)c2ccc(Cl)cc2)cc1`, the inhibition was 2.4%.

With `N#CC(C(=O)c1ccc(S(=O)(=O)N2CCCCCC2)cc1)c1nc2ccccc2[nH]1` (configuration not stated), the inhibition is 3%.

With `COc1ccc(Nc2oc(-c3ccccc3Cl)nc2C#N)cc1`, the inhibition was 26.1% (active).

As for `COc1ccc(C(=O)NC2CCCc3c2cnn3-c2cccc(C)c2C)c(OC)n1` (configuration not stated), the inhibition is 8.5%.

Regarding `CCn1ccnc1CN(C)C(=O)c1cc(COc2ccc(Cl)cc2OC)on1`, the inhibition is 1.4%.

As for `COc1ccc(C2CC(=O)Nc3cc(C)c(C)cc32)c(OC)c1OC` (configuration not stated), the inhibition is 1.9%.

Regarding `O=c1ccc2cc(S(=O)(=O)NCCCc3ccccc3)ccc2[nH]1`, the inhibition is -3.7%.

Regarding `O=C1NC(Nc2nc3ccccc3s2)(C(F)(F)F)C(=O)N1C1CCCCC1` (configuration not stated), the inhibition was 28.2% (active).

Regarding `Cc1cccc(NC(=O)C(C)SCc2ccccc2)c1` (configuration not stated), the inhibition is 0.6%.

With `Cc1cccc(NC(=O)c2nc(S(=O)(=O)Cc3ccccc3)ncc2Cl)c1`, the inhibition was 88.2% (active).

For `CC1(C)Cc2cccc(OCC(=O)N3CCN(c4ccc([N+](=O)[O-])cc4)CC3)c2O1`, the inhibition is 4.2%.

Regarding `COc1ccc(NC(=O)/C(Cl)=C(/Cl)S(=O)Cc2ccc(C)cc2)cn1` (configuration not stated), the inhibition was 99.6% (active).

With `COc1ccc(N2CC(C(=O)N[C@@H](C)C(=O)N3CCCCC3)CC2=O)cc1` (some centres not stated), the inhibition was 4.5%.

`CCCc1cc(=O)oc2c(C)c(OCC(=O)NCc3ccccn3)ccc12`: the inhibition is -5.9%.
